According to PubChem BioAssay (NCATS):
Values joined by “and” are separate entries in the source; they are usually repeats but may differ in a detail not shown here. Equal values may be shown once. Records with an inconclusive call do not appear. More than one record can exist for a structure, and the calls need not agree. Active and inactive are the calls of the source. Unless noted, calls follow the shape of the dose curve; as a rule, active = well fitted curve in the direction sought with a large enough effect; inconclusive = small, poorly fitted or top-dose-only effect, or another doubt; inactive = no such curve, though single readings can be large; an effect the other way counts as inactive or inconclusive.

Experiments:
[1] = target: Protein phosphatase 1D (Homo sapiens) (UniProt O15297); experiment: Rhodamine-PBP qHTS Assay for Modulators of WT P53-Induced Phosphatase 1 (WIP1) (AID 1347425); details: recombinant WIP1, Rhodamine-PBP phosphate fluorescence, real-time; series mostly up to 57.5 µM
Method in brief: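 5 nM WIP1 + 10 uM Rh-PBP, 50 mM Tris pH 7.5, 30 mM MgCl2, 1 mM TCEP, 0.1 mM EGTA, BSA; cpds pinned, 1 hr RT; + 10 uM phosphopeptide; fluorescence 1-min reads x 11 min; delta = f1 - f0.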

[2] = Primary qHTS for inhibitors of La Crosse Virus (LACV) - induced cell death in SH-SY5Y cells (AID 1508616); details: SH-SY5Y LACV cytopathicity rescue, ATP luminescence, 6 d; series mostly up to 4.29 µM;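 also: top concentration of the series differs between compounds; higher means more rescue of cells from virus-induced death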
Method in brief: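 Luminescent ATP readout (ATPLite 1step, 5 min room temperature) measured rescue from LACV-induced death after 6 days of infection at 0.01 MOI; normalized to infected DMSO wells and uninfected DMSO wells.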

[3] = target: Calcium and integrin-binding protein 1 (Homo sapiens) (UniProt Q99828); experiment: Primary qHTS for Identification of Calcium Integrin Binding Protein 1 (CIB1) Competitor (AID 1508620); details: CIB1-GST / FITC-alphaIIb peptide fluorescence polarization; series mostly up to 57.7 µM;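 also: GST tagged CIB1 binding a fluorescein labelled alphaIIb integrin peptide tracer; top concentration of the series differs between compounds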
Method in brief: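 Fluorescence polarization competition: CIB1-GST (1 uM final) preincubated with compound 15 min at room temperature, then FITC-labeled alphaIIb peptide (100 nM final) added for another 15 min. Polarization read at Ex 480/Em 540.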

[4] = Primary qHTS for small molecule stabilizers of the endoplasmic reticulum resident proteome: Secreted ER Calcium Modulated Protein (SERCaMP) assay (AID 1508630); details: SH-SY5Y GLuc-SERCaMP (Gaussia luciferase released on ER calcium loss) secretion, thapsigargin, luminescence; series mostly up to 38.4 µM
Method in brief: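 GLuc-SERCaMP-expressing SH-SY5Y cells, pretreated 16 h with compound, are challenged with thapsigargin to empty ER calcium stores; after 4 h, coelenterazine is added directly to the medium and luminescence is imaged.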

[5] = target: Cytochrome P450 2D6 (Homo sapiens) (UniProt P10635); experiment: Cytochrome P450 family 2 subfamily D member 6 (CYP2D6) small molecule antagonists: luciferase biochemical (cell-free) qHTS assay (AID 1645840; active = well fitted curve in the direction sought with a large enough effect in the repeat runs; an effect the other way counts as inactive or inconclusive; also: nearly all actives have a fitted effect of over 55% in size; also: potency is read from the fitted curve at half-maximal effect); details: P450-Glo CYP2D6 enzyme, luciferin luminescence, 1 h; series mostly up to 57.4 µM
Method in brief: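 P450-Glo luminescent screen: recombinant CYP2D6 enzyme–proluciferin substrate mix preincubated with compound 10 min at room temperature, then NADPH regeneration added for 1 h at room temperature. Detection reagent added for 20 min; luciferin light read as relative luminescence units.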

[6] = target: Cytochrome P450 2C9 (Homo sapiens) (UniProt P11712); experiment: Cytochrome P450 family 2 subfamily C member 9 (CYP2C9) small molecule antagonists: luciferase biochemical (cell-free) qHTS assay (AID 1645842; active = well fitted curve in the direction sought with a large enough effect in the repeat runs; an effect the other way counts as inactive or inconclusive; also: nearly all actives have a fitted effect of over 55% in size; also: potency is read from the fitted curve at half-maximal effect); details: P450-Glo CYP2C9 enzyme assay, luciferin luminescence; series mostly up to 57.4 µM
Method in brief: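 Luminescence, after 20 min with luciferin detection reagent, reflected CYP2C9 turnover during a 1 h NADPH-driven reaction at 37C. Enzyme-substrate mix contained 0.4% bovine serum albumin and was preincubated with compound 10 min at room temperature.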

[7] = Primary qHTS for inhibitors of nuclear receptor binding SET domain protein 2 (NSD2) in an isogenic RCH-ACV NSD2 p.E1099K mutant (9B) (AID 1645876); details: RCH-ACV NSD2 E1099K (9B) viability, CellTiter-Glo, 72 h; series mostly up to 44.9 µM; also: nearly all actives have a fitted effect of over 70% in size
[8] = Primary qHTS for inhibitors of nuclear receptor binding SET domain protein 2 (NSD2) in an RCH-ACV wild type WT cells (2C) (AID 1645877); details: RCH-ACV (leukaemia line) NSD2 WT (2C) viability, CellTiter-Glo, 72 h; series mostly up to 44.9 µM; also: nearly all actives have a fitted effect of over 70% in size; also: potency is read from the fitted curve at half-maximal effect
[9] = Validation qHTS assay for inhibitors of Activation Induced Cytidine Deaminase (AID): UDG Counterscreen signal (AID 1347427); details: biochemical UDG counterscreen, fluorescence signal; series mostly up to 115 µM
Method in brief: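 Counterscreen read of UDG activity (2 U/mL, 4/3x) in the FRET deamination format with AID (1 uM, 4/3x), DJC20/DJC23 substrates (250 nM, 4x), 4 h at room temperature. NaOH stop, fluorescence at 560 ex/665 em.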

[10] = target: Single-stranded DNA cytosine deaminase (Homo sapiens) (UniProt Q9GZX7); experiment: Validation qHTS assay for inhibitors of Activation Induced Cytidine Deaminase (AID): AID signal (AID 1347429); details: Recombinant AID, FRET ssDNA deamination with UDG, fluorescence; series mostly up to 115 µM
Method in brief: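 AID and UDG were combined and compounds added at final up to 114 uM, then DJC20/DJC23 FRET substrate was added for 4 hr at room temperature. NaOH was then added for 30 min before fluorescence was read at 540/590 nm.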

[11] = target: Calcium and integrin-binding protein 1 (Homo sapiens) (UniProt Q99828); experiment: Validation qHTS for Identification of Calcium Integrin Binding protein 1 (CIB1) Competitor (AID 1508618); details: CIB1-GST / FITC-alphaIIb peptide fluorescence polarization; series mostly up to 114 µM
Method in brief: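 Displacement of FITC-alphaIIb peptide (100 nM) from CIB1-GST (1 uM) is monitored by polarization in quantitative HTS format; buffer carries 5 mM CaCl2 and 125 mM NaCl at pH 7.4, incubations are at room temperature.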

[12] = A High-Content qHTS Against Drug Library for the Identification of Small Molecules that Inhibit DYT1 Early Onset Primary Dystonia-Associated Cell Pathology (AID 1645839; calls by dose curve); details: HEK293 Flp-In EGFP-delE TorsinA, punctate imaging, 48 h; series mostly up to 46.1 µM
Method in brief: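 Readout: %pathology, the punctate EGFP-TorsinA distribution from imaging, as the primary channel and cell count as the toxicity counterscreen. HEK293 Flp-In cells expressing delE TorsinA were induced with tetracycline and treated with compound for 48 h.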

Papain (Carica papaya) = Papain (Carica papaya) (UniProt P00784); experiment: Primary qHTS assay for inhibitors of the protease papain (AID 1645873); details: papain Z-FR-AMC cleavage, AMC fluorescence; series mostly up to 49.8 µM;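 also: papain turnover of Z-FR-AMC read as the AMC fluorescence gain over 10 min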
[13] = target: Cytochrome P450 3A4 (Homo sapiens) (UniProt P08684); experiment: Cytochrome P450 family 3 subfamily A member 4 (CYP3A4) small molecule antagonists: luciferase qHTS assay (AID 1645841; active = well fitted curve in the direction sought with a large enough effect in the repeat runs; an effect the other way counts as inactive or inconclusive; also: nearly all actives have a fitted effect of over 45% in size); details: P450-Glo CYP3A4 enzyme assay, luciferin luminescence; series mostly up to 57.4 µM
Method in brief: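 P450-Glo CYP3A4 enzyme with proluciferin substrate was preincubated with DMSO-dissolved compounds for 10 min at room temperature. NADPH regeneration solution started a 1 h reaction. Detection reagent stopped it, and luminescence was read after 20 min.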

[14] = Counterscreen qHTS for small molecule stabilizers of the endoplasmic reticulum resident proteome: GLuc-NoTag assay (AID 1508627); details: Gaussia luciferase NoTag secretion counterscreen, luminescence, thapsigargin 100 nM for final 4 h; series mostly up to 76.4 µM;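 also: SH-SY5Y cells given compound then 100 nM thapsigargin to empty ER calcium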
Method in brief: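 SH-SY5Y cells stably expressing constitutively secreted GLuc (no SERCaMP tag) were pre-incubated 5 h, treated with compound for 19 h, then 100 nM thapsigargin for 4 h at 37C; medium GLuc read by coelenterazine luminescence.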

[15] = Confirmatory qHTS for small molecule stabilizers of the endoplasmic reticulum resident proteome: Secreted ER Calcium Modulated Protein (SERCaMP) assay (AID 1508628); details: SERCaMP secreted luciferase ER calcium/proteostasis reporter; series mostly up to 76.3 µM;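 also: SH-SY5Y cells given compound 16 h then thapsigargin 100 nM for 4 h; nearly all actives have a fitted effect of over 40% in size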
Method in brief: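 We seeded SH-SY5Y-GLuc-SERCaMP cells, added compounds (three concentrations in the primary run, eleven up to 76.6 uM in confirmation), incubated 16 h, depleted ER calcium with thapsigargin, and read luciferase 4 h later.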

Measured: Potency

Sequence of Papain (Carica papaya) (P00784 whole entry, looked up): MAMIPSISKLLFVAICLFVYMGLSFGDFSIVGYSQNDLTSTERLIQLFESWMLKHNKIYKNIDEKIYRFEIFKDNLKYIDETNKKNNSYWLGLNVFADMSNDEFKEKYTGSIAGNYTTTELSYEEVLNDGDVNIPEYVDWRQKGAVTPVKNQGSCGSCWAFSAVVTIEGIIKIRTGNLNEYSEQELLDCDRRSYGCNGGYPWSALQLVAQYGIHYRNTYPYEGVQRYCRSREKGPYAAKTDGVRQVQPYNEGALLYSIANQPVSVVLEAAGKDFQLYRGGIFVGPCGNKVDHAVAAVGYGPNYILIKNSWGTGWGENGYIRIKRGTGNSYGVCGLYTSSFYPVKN
Sequence of Cytochrome P450 2D6 (Homo sapiens) (P10635 whole entry, looked up): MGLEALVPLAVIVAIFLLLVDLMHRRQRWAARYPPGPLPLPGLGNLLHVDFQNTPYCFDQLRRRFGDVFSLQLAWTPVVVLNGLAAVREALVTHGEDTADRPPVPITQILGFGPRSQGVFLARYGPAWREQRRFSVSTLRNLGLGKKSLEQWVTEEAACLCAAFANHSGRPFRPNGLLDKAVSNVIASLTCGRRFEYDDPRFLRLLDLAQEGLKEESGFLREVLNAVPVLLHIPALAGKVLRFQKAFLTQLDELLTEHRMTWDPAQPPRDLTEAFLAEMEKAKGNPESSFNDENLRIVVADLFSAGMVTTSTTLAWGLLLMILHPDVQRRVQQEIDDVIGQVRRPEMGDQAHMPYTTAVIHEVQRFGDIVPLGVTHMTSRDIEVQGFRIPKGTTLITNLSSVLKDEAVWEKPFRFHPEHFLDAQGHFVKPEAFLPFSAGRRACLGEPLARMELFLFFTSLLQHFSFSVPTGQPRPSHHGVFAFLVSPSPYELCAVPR
Sequence of Calcium and integrin-binding protein 1 (Homo sapiens) (Q99828 whole entry, looked up): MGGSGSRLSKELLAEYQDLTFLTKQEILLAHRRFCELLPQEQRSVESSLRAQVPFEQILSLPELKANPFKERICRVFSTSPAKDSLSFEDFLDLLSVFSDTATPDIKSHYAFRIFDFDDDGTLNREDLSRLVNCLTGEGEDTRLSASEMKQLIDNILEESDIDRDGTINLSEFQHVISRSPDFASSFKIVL
Sequence of Cytochrome P450 2C9 (Homo sapiens) (P11712 whole entry, looked up): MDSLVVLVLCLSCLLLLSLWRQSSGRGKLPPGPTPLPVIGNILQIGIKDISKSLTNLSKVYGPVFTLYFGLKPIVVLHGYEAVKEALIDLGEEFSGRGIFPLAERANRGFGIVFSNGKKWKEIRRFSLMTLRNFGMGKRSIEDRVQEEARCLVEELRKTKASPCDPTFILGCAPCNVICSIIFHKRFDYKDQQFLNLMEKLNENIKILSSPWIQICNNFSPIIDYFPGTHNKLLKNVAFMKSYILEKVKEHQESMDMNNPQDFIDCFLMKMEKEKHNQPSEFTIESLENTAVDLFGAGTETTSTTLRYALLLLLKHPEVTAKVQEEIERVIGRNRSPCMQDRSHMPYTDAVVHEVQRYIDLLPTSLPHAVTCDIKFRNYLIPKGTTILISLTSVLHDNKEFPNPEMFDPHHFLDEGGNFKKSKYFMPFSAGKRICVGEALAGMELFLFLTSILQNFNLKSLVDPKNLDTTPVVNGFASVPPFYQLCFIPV
Sequence of Single-stranded DNA cytosine deaminase (Homo sapiens) (Q9GZX7 whole entry, looked up): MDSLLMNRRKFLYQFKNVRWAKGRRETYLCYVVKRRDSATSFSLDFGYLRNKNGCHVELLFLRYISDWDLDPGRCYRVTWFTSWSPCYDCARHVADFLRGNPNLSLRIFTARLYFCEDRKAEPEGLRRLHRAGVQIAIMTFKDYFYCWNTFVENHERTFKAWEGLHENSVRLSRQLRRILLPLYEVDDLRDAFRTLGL
Sequence of Protein phosphatase 1D (Homo sapiens) (O15297 whole entry, looked up): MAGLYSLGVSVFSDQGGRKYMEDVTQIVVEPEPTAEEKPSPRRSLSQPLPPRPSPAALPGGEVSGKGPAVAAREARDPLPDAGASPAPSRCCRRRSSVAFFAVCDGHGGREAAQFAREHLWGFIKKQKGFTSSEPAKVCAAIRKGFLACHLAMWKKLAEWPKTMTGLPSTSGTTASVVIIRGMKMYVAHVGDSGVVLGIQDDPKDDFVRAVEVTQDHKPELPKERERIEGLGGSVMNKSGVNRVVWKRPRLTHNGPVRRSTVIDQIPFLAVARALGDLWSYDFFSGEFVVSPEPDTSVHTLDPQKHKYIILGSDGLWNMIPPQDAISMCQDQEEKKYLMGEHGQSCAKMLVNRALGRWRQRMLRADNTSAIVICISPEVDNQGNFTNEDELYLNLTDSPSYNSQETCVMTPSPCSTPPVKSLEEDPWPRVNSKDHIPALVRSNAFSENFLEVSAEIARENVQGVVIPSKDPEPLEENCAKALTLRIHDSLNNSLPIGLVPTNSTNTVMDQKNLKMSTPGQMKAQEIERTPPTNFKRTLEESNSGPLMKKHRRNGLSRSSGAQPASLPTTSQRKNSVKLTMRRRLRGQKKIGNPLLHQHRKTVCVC
Sequence of Cytochrome P450 3A4 (Homo sapiens) (P08684 whole entry, looked up): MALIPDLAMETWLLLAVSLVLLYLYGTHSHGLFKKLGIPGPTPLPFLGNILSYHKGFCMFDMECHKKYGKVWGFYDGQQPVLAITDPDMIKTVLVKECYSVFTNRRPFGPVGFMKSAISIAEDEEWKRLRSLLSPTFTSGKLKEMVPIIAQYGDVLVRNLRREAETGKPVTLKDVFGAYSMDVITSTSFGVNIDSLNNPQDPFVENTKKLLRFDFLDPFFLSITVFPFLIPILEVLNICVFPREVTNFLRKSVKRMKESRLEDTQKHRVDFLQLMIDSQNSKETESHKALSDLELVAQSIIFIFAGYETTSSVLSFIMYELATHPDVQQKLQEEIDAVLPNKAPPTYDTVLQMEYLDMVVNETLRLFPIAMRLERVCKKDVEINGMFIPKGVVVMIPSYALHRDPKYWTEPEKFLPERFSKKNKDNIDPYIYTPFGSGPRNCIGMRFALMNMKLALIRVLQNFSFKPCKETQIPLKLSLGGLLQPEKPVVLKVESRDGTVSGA

CC(=O)Oc1cc2c(s1)CCN(C(C(=O)C1CC1)c1ccccc1F)C2 (stereo unspecified)
inactive: [1] | [2] | [3] | [4] | [7] | [8]
active: [5] 11 µM and 10.7 µM | [6] 4.36 µM and 4.25 µM

CCCNC(=O)NS(=O)(=O)c1ccc(Cl)cc1
not listed: [6] | [13] | [14] | [15]
inactive: all other assays above

NC(N)=Nc1nc(CSCC/C(N)=N/S(N)(=O)=O)cs1
not listed: [5] | [13] | [14] | [15]
inactive: all other assays above

N#C[C@H]1C[C@H]2C[C@@H]2N1C(=O)[C@@H](N)C12CC3CC(CC(O)(C3)C1)C2
inactive: [1] | [2] | [4] | [12] | [5] | [6] | [8]

CC(C)NCC(O)COc1cccc2[nH]ccc12 (stereo unspecified)
not listed: [4] | [5] | [6] | [13] | [14] | [15]
inactive: all other assays above

CC(C)(C)c1ccc(C(O)CCCN2CCC(C(O)(c3ccccc3)c3ccccc3)CC2)cc1 (stereo unspecified)
inactive: [1] | [9] | [10] | [2] | [11] | [3] | Papain (Carica papaya)

C[C@@H](O)[C@H]1C(=O)N2C(C(=O)O)=C(S[C@@H]3CN[C@H](C(=O)N(C)C)C3)[C@H](C)[C@H]12
inactive: [1] | [2] | [3] | [4] | [12] | [5] | [6] | [7] | [8]

CCN1CCC[C@H]1CNC(=O)c1cc(S(N)(=O)=O)ccc1OC
not listed: [13] | [14] | [15]
inactive: all other assays above

O=c1[nH]cnc2c1ncn2[C@H]1CC[C@@H](CO)O1
inactive: [1] | [2] | [3] | [4] | [12] | [13] | [6] | [7] | [8]

CC(=O)N[C@@H](CS)C(=O)O
not listed: [13] | [14] | [15]
inactive: all other assays above

O=C1NC(=O)C(c2ccccc2)(c2ccccc2)N1
not listed: [6] | [13] | [14] | [15]
inactive: all other assays above

O=C(O)CCc1nc(-c2ccccc2)c(-c2ccccc2)o1
not listed: [4] | [11] | [13] | [14] | [15]
inactive: all other assays above

COC[C@@H](c1ccc(C(F)(F)F)cc1)N1CCN(C2(C)CCN(C(=O)c3c(C)ncnc3C)CC2)C[C@H]1C
inactive: [1] | [2] | [3] | [4] | [6]

CCN(CC)CCOC(=O)c1ccc(N)cc1
not listed: [5] | [13]
inactive: all other assays above

CC(C)OC(=O)C(C)(C)Oc1ccc(C(=O)c2ccc(Cl)cc2)cc1
active: [6] 2.45 µM
not listed: [2] | [3] | [11] | [13] | [14] | [15]
inactive: all other assays above

O=C(NCCN1CCOCC1)c1ccc(Cl)cc1
active: [5] 9.77 µM
not listed: [13] | [14] | [15]
inactive: all other assays above

CCN(CC)CCNC(=O)c1ccc(N)cc1
not listed: [9] | [10] | Papain (Carica papaya) | [13] | [14] | [15]
inactive: all other assays above

CC(=O)O[C@]1(C(C)=O)CC[C@H]2[C@@H]3C=C(Cl)C4=CC(=O)[C@@H]5C[C@@H]5[C@]4(C)[C@H]3CC[C@@]21C
active: [6] 9.77 µM
not listed: [7] | Papain (Carica papaya) | [13] | [14] | [15]
inactive: all other assays above

Clc1ccc(Cn2c(CN3CCCC3)nc3ccccc32)cc1
inactive and 18.6 µM (active): [8]
active: [5] 0.309 µM | [6] 12.3 µM
not listed: [7] | [13] | [14] | [15]
inactive: all other assays above

CCn1cc(C(=O)O)c(=O)c2ccc(C)nc21
inactive: [1] | [9] | [10] | [2] | [3] | [12] | [5] | Papain (Carica papaya)
